Experimental data from the supplement of paper PMC10681739.

biological target: T1, ETS1 (UniProt P14921); assay: ETS1 binding intensity (PBM fluorescence) in presence of RUNX1, normalised to ETS1-only experiment (arbitrary fluorescence units); higher = stronger binding; settings: ETS1 concentration 1 nM; RUNX1 concentration 25 nM
T1 sequence: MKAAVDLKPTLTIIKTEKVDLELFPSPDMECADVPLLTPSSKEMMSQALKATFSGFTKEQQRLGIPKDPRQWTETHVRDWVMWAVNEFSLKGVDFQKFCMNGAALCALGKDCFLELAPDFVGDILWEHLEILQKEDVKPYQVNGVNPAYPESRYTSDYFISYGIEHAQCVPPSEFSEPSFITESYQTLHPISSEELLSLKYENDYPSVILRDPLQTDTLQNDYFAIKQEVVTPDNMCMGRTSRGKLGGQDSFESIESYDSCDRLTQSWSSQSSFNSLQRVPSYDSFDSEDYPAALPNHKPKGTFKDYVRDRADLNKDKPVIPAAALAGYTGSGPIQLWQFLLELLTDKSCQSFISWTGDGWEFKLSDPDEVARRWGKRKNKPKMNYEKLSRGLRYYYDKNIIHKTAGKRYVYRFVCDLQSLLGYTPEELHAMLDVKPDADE
Description: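 Cooperative genomic-context PBM: 36-bp genomic probes with neighbouring ETS1 and RUNX1 sites, double-stranded on Agilent 4x180k arrays. Full-length recombinant human ETS1 (1 nM) was incubated alone or with RUNX1 (25 nM) and detected with anti-ETS1 antibody plus Alexa488 secondary. Value is the median fluorescence intensity over 4 replicate spots; the ETS1+RUNX1 data were normalised to the ETS1-only data using probes without RUNX1 sites. The 36-bp variable region sits on the array probe with constant linker/primer flanks that are not printed.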

Question: TTTCAAAACCCGGAAATGACCGCCAGGCTGGCATCA was tested. Which ETS1 binding intensity did it give?
Answer: The ETS1 binding intensity was 6320.

Question: How did the ETS1 binding intensity turn out when GAGCATAGCCTAGCAGGATGTGGTTAAATACATTTG was run?
Answer: Its ETS1 binding intensity is 32800.

Question: How did the ETS1 binding intensity turn out when GCACGTGTTTCCTGGGGCTGCACCACAGCACCACAC was run?
Answer: Its ETS1 binding intensity is 497.

Question: ACAGGAAGTGTCTCTATAGAAACCAAACCACAGAAA was tested. Which ETS1 binding intensity did it give?
Answer: Its ETS1 binding intensity is 7500.

Question: Which ETS1 binding intensity does the source give for CAGATTCAAGGAAGTGGTGGTGGTTTGGTGTCGTTG here?
Answer: Its ETS1 binding intensity is 1370.

Question: GTCCTCCACTATTGTTTCCGGCCGCAGCAGAGGCGG was tested. Which ETS1 binding intensity did it give?
Answer: The ETS1 binding intensity was 2090.

Question: Which ETS1 binding intensity does the source give for GCCCCTCTTCCTGACTCACACAACCGCCTCTAGTCT here?
Answer: Its ETS1 binding intensity is 330.

Question: GGGGCCCCGGATGCACTGAGCGGCTGCGGCGCGGCT was tested. Which ETS1 binding intensity did it give?
Answer: Its ETS1 binding intensity is 642.

Question: For GACCACTTCCTTTCTGTGTTTTGTGGTTTCACAACT, which ETS1 binding intensity is on record?
Answer: Its ETS1 binding intensity is 1650.

Question: For AAAACAACTTCCTTCCCCTCTCTCTCCACCACAGTC, which ETS1 binding intensity is on record?
Answer: Its ETS1 binding intensity is 560.

Question: With CTGGGGAGGAAGCCTGAGGTGTGTGGTTTTGTTAAC as the sequence, how does the ETS1 binding intensity read?
Answer: Its ETS1 binding intensity is 811.

Question: For AGCTAAACCCAGTTCCGGTGCTGTGGGGAGCTCAGA, which ETS1 binding intensity is on record?
Answer: Its ETS1 binding intensity is 908.

Question: How did the ETS1 binding intensity turn out when ACCTGTGTTCTGGCAGGATGTGGTTGACCTCAGCAG was run?
Answer: Its ETS1 binding intensity is 18700.

Question: With CAGAGGAGGAAGAGGAAGCCACAGCGATAGGGTCAC as the sequence, how does the ETS1 binding intensity read?
Answer: Its ETS1 binding intensity is 520.

Question: With GGAGGAAGTGACACCCACCCACTGCCCCCGCAAGGT as the sequence, how does the ETS1 binding intensity read?
Answer: The ETS1 binding intensity was 987.

Question: Which ETS1 binding intensity does the source give for GCCCCTAAACCGGATGCGGCAGCCACCGCGGACCCC here?
Answer: The ETS1 binding intensity was 16600.

Question: How did the ETS1 binding intensity turn out when TCTCCTTTCAGGAAGCTGCACCCAAACCACCCTCAG was run?
Answer: The ETS1 binding intensity was 610.

Question: With CTTGCTTGAGTCACAGGAAACCACTCAGAGGCTAAC as the sequence, how does the ETS1 binding intensity read?
Answer: The ETS1 binding intensity was 2860.

Question: For CAGAGACACCTGCGGAAGCCACAGGGAGGTCACAGA, which ETS1 binding intensity is on record?
Answer: The ETS1 binding intensity was 613.

Question: With TCTTTAAAACCCGGAAGTTCCTGTGGTTCATACGCT as the sequence, how does the ETS1 binding intensity read?
Answer: The ETS1 binding intensity was 16500.

Question: Which ETS1 binding intensity does the source give for GAAAGCACGTGTTTCCTGCGGCTGCACCCCAGCACC here?
Answer: Its ETS1 binding intensity is 386.

Question: For TTCAGGTGACTTCCGGCCGGACCGCTGAGGACGCGG, which ETS1 binding intensity is on record?
Answer: The ETS1 binding intensity was 9520.

Question: With GCACACCGGAACTCACACCTGAAACCACAGAACCAA as the sequence, how does the ETS1 binding intensity read?
Answer: Its ETS1 binding intensity is 4300.

Question: How did the ETS1 binding intensity turn out when GGCGGGACTTCCGGCGTCTCCCCTCGGCGGTTGCTT was run?
Answer: Its ETS1 binding intensity is 2700.

Question: For TGCACGGTAAGCAGGAAGCTGCGGCCGAGCTGAGTC, which ETS1 binding intensity is on record?
Answer: The ETS1 binding intensity was 3120.

Question: Which ETS1 binding intensity does the source give for CTTTGTTGAAAAGGATGTGGTCATCTGATCTTGCTG here?
Answer: The ETS1 binding intensity was 3320.

Question: Which ETS1 binding intensity does the source give for CTGCCTTGCTTTTCCGGTCGCCGCGGTCCTCTGCGC here?
Answer: Its ETS1 binding intensity is 2110.

Question: Which ETS1 binding intensity does the source give for TTCTGTAGCTTAGGATGTGGGTTTCTTTGTTTCTGA here?
Answer: Its ETS1 binding intensity is 1020.

Question: Which ETS1 binding intensity does the source give for TCTGTGACTACGCGGATGTTGTGGGCGGCTACATGC here?
Answer: The ETS1 binding intensity was 1810.

Question: Which ETS1 binding intensity does the source give for CTAGTTTCCTGTGGCTGCTATGACAAATGACCACAG here?
Answer: Its ETS1 binding intensity is 474.

Question: CCACCACTCTAAGCAGGATGCGGTGCGACCCAAGAG was tested. Which ETS1 binding intensity did it give?
Answer: The ETS1 binding intensity was 2470.

Question: Which ETS1 binding intensity does the source give for AGGCCTCGCTTCCTCTCCTGACCACACCCTGCAGCT here?
Answer: The ETS1 binding intensity was 590.

Question: For TTTGAGCGGGCAGGATGTGGTGACAATGATACTGCA, which ETS1 binding intensity is on record?
Answer: Its ETS1 binding intensity is 8140.

Question: Which ETS1 binding intensity does the source give for GGGAGGTGTCCAGGAAGTGGTTGGAGAGTCTGGTCT here?
Answer: The ETS1 binding intensity was 3340.

Question: For TTCAAAGGAGTCCAAGGAAGTGGTTTAACAGCGATG, which ETS1 binding intensity is on record?
Answer: Its ETS1 binding intensity is 1400.

Question: TGGGAACTTCCTGTGGAGGAGTGCATTGTGGGACTT was tested. Which ETS1 binding intensity did it give?
Answer: The ETS1 binding intensity was 726.

Question: How did the ETS1 binding intensity turn out when GGGCCCGGGCCAGGAAGTGGTTTTGCAGAGGTGTTT was run?
Answer: Its ETS1 binding intensity is 7660.

Question: How did the ETS1 binding intensity turn out when AATGATTACCTAACAGGAAAACCACATTGGTCATTT was run?
Answer: The ETS1 binding intensity was 3100.

Question: With GGGTCCTTCCGGGTTTTGTGTCGAATCTGCGGCGGC as the sequence, how does the ETS1 binding intensity read?
Answer: The ETS1 binding intensity was 395.

Question: How did the ETS1 binding intensity turn out when GCCGGTGAGGGCGGAAGTGGTAAGACTGACGTGTCC was run?
Answer: The ETS1 binding intensity was 8740.
